Tests used:
Assay in all cases: fraction of edited reads among all mapped reads; higher = more Cas9 editing
Conditions in all cases: mESC; 2uM; 72 h treatment, harvest day 5
[1] = compound: CC(=O)O/N=C1\C(=O)N(Cc2cc(Cl)ccc2Cl)c2ccc(Cl)cc21
[2] = compound: CC(C)(C#N)c1ccc(N2C(=O)OCc3cnc4ccc(-c5cnc6ccccc6c5)cc4c32)cc1
[3] = compound: CCCCOc1c(C(=O)c2c(F)cc(C)cc2F)c[nH]c2nncc1-2
[4] = compound: CCN1CCN(CC(=O)Nc2ccc(-c3cccc4c(=O)cc(N5CCOCC5)oc34)c3sc4ccccc4c23)CC1
[5] = compound: CCc1c2c(nc3ccc(OC(=O)N4CCC(N5CCCCC5)CC4)cc13)-c1cc3c(c(=O)n1C2)COC(=O)[C@]3(O)CC [Irinotecan HCl Trihydrate]
[6] = compound: CNc1ccc([N+](=O)[O-])c(Nc2ccc3[nH]ncc3c2)n1
Rifapentine = compound: CO[C@H]1/C=C/O[C@@]2(C)Oc3c(C)c(O)c4c(O)c(c(/C=N/N5CCN(C6CCCC6)CC5)c(O)c4c3C2=O)NC(=O)/C(C)=C\C=C\[C@H](C)[C@H](O)[C@@H](C)[C@@H](O)[C@@H](C)[C@H](OC(C)=O)[C@@H]1C [Rifapentine]
[7] = compound: COc1ccccc1-c1cc(Nc2cccc(CS(N)(=O)=O)c2)ncn1
[8] = compound: C[C@@H]1CN(CC(=O)Nc2ccc3c(c2)Cc2cccc(-c4cc(=O)cc(N5CCOCC5)o4)c2S3)C[C@H](C)O1
[9] = compound: CCn1c(=O)c(-c2ccc(Cl)cc2Cl)cc2cnc(Nc3ccc(N4CCNCC4)c(F)c3)nc21

| Target | fraction of edited reads among all mapped reads [1] | fraction of edited reads among all mapped reads [2] | fraction of edited reads among all mapped reads [3] | fraction of edited reads among all mapped reads [4] | fraction of edited reads among all mapped reads [5] | fraction of edited reads among all mapped reads [6] | fraction of edited reads among all mapped reads (Rifapentine) | fraction of edited reads among all mapped reads [7] | fraction of edited reads among all mapped reads [8] | fraction of edited reads among all mapped reads [9] |
| --- | --- | --- | --- | --- | --- | --- | --- | --- | --- | --- |
| 21.0 CGATTGAGAGTCAAACGGGCCAGAAAACTCCGGGAACGGGCCAGAAAACTCCGGGGCATGG | 0.124 | 0.106 | 0.132 | 0.0441 | 0.152 | 0.141 | 0.199 | 0.144 | 0.046 |  |
| 45.0 (DMSO control at this site: 1-bp insertion 0.017, MH deletion 0.666, edited 0.101) TTACACAGCATGAACTGCTAGGTGATGATGTCAGATTCGGTTTTACTAACTTCTCCAAAAA | 0.115 | 0.112 | 0.119 | 0.0494 | 0.153 | 0.133 | 0.203 | 0.144 | 0.0499 | 0.113 |
| 30.0 (DMSO control at this site: 1-bp insertion 0.074, MH deletion 0.67, edited 0.142) GAGCTGGCATGAGTATTTGTGCCACATGGCTCCCACATGGCTCCACATGCAAGTTTGAAAC | 0.142 | 0.149 | 0.158 | 0.066 | 0.204 | 0.187 | 0.224 | 0.177 | 0.134 | 0.156 |
| 8.0 GCATGCGTGTTTTGGGACAATGTAGTATACATTTGGGAGGCTCTCAGCTTTTCCCAATAAA | 0.0233 | 0.0207 | 0.0186 |  |  |  |  |  |  |  |
| 17.0 (DMSO control at this site: 1-bp insertion 0.112, MH deletion 0.348, edited 0.058) CCATAGCGCGATAAATATGACGGCTCATCCTGTATGACGGCTCATCCTGTATCAACTGTCC | 0.0666 | 0.0797 | 0.0794 | 0.0411 | 0.0882 | 0.0812 | 0.115 | 0.0964 | 0.0394 | 0.0594 |
| 27.0 CCAGAATTAGAACATATCATCTGGACCCTTTTCCATCTGGACCCTTTTCCAGCACACCCTG | 0.0506 | 0.055 | 0.0501 |  | 0.0605 | 0.0612 | 0.0829 | 0.0745 |  |  |
| 43.0 (DMSO control at this site: 1-bp insertion 0.134, MH deletion 0.714, edited 0.104) AGTTTAACTTACTCCGGCCAAAAAAGAACTGCACCTCTGGAGCGGGTTAGTGGTGGTGGTA | 0.15 | 0.143 | 0.151 | 0.0617 | 0.184 | 0.164 | 0.218 |  | 0.0771 | 0.119 |
| 1.0 (DMSO control at this site: 1-bp insertion 0.521, MH deletion 0.323, edited 0.141) GTGTCACAGTGCACGAGTGACGGGATAATGTGCTGACAGGTAATTGATAGGCTTCCAACTT | 0.144 | 0.154 | 0.163 | 0.0521 | 0.194 | 0.207 | 0.256 | 0.203 | 0.152 | 0.145 |
| 0.0 (DMSO control at this site: 1-bp insertion 0.463, MH deletion 0.339, edited 0.14) AGGATTACCGAGACCTACGCGAACCGAAATCGCTGTCCGGTGCGCAAGCAGGGCTGGCGTC | 0.147 | 0.154 | 0.172 | 0.0626 | 0.218 | 0.203 | 0.274 | 0.213 | 0.15 | 0.155 |
| 28.0 (DMSO control at this site: 1-bp insertion 0.035, MH deletion 0.77, edited 0.142) TGGTTCTTCCTTTGTAGAGAGTGTTCATCTGGGAATCTGGGACTTGGATGAGACAATCATT | 0.171 | 0.174 | 0.171 | 0.0787 | 0.217 | 0.181 | 0.291 | 0.196 | 0.0747 | 0.16 |
| 26.0 (DMSO control at this site: 1-bp insertion 0.518, MH deletion 0.262, edited 0.026) AGGGCGCGCCCCACGCACTCTGCGGCAAGTCCCTCTGCGGCAAGTCCTCGGCCCGGAAGAC | 0.0291 | 0.0255 | 0.0319 | 0.0118 | 0.0344 | 0.0263 | 0.0398 | 0.0351 | 0.0296 | 0.0242 |
| 5.0 (DMSO control at this site: 1-bp insertion 0.214, MH deletion 0.567, edited 0.105) CGCTGACCCGAGACCTACGCGAACCGAAATCGGCGACCGGTGCGCAAGCAGGGCTGGCGTC | 0.13 | 0.128 | 0.133 | 0.0591 | 0.169 | 0.145 | 0.226 | 0.163 | 0.085 | 0.13 |
| 22.0 (DMSO control at this site: 1-bp insertion 0.573, MH deletion 0.229, edited 0.045) CTGATGGTTGAAGGATTTAGCCGGGGTCCTAGACGCCGGGGTCCTAGACGAAAGGGCCACG | 0.0447 | 0.0542 | 0.0455 | 0.0167 | 0.0664 | 0.0513 | 0.0926 | 0.0709 | 0.0389 | 0.0371 |
| 15.0 GCGCCTCCAATGACCCAGTGGGATCCTACTCCATAATGGGATCCTGGGGATTCCTCGCTCC | 0.105 | 0.0725 |  |  |  |  | 0.107 |  |  |  |
| 20.0 (DMSO control at this site: 1-bp insertion 0.349, MH deletion 0.138, edited 0.084) TACAGGTGTAGACTGGTTACGTGGCTGCGGAATTGACTGGTTACGTGGCTGCGGAATTTTG | 0.0924 | 0.0867 | 0.0976 | 0.0384 | 0.115 | 0.1 | 0.133 | 0.147 | 0.103 | 0.0929 |
| 3.0 (DMSO control at this site: 1-bp insertion 0.109, MH deletion 0.149, edited 0.09) TGCTAGCGCCCCCACAAAGCGGACCAGCCAGCACTATAGGGAATAAGGCCAACTTGCACCC | 0.101 | 0.0887 | 0.115 | 0.0444 | 0.124 | 0.103 | 0.178 | 0.123 | 0.0619 | 0.099 |
| 19.0 (DMSO control at this site: 1-bp insertion 0.121, MH deletion 0.101, edited 0.057) TCTGCAGGGGTCGGAACCCGGGGGCTAGGGCTATCCCGGGGGCTAGGGCTATTAGCGAACC | 0.0656 | 0.0719 | 0.0679 | 0.0342 | 0.0806 | 0.0687 | 0.0905 | 0.087 | 0.0476 | 0.0564 |
| 7.0 (DMSO control at this site: 1-bp insertion 0.128, MH deletion 0.374, edited 0.098) TACTCAACCGAGACCTACGCGAACCGAAATCGTATGCCGGTGCGCAAGCAGGGCTGGCGTC | 0.117 | 0.115 | 0.118 | 0.0615 | 0.161 | 0.135 | 0.19 | 0.126 | 0.0557 | 0.0955 |
| 29.0 (DMSO control at this site: 1-bp insertion 0.084, MH deletion 0.745, edited 0.133) TTGATGAACTTCCTCTTCTTCTCATGTCTCCGGTCTCCGGTAGGCCACGTGCATGGCCACT | 0.166 | 0.157 | 0.153 | 0.073 | 0.196 | 0.167 | 0.256 | 0.172 | 0.0736 | 0.142 |
